These results are taken from PubChem BioAssay (NCI).

About 83,000 compounds went through this panel and 20% of them were active in at least one assay; those are over-represented in the sample as a whole.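 Single-concentration screen, 48 h exposure, 96-well plates. Endpoint: percent growth. Below 10 = active.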 Values without a mark were called inactive. The source made the active and inactive calls.

The first assay concerns HCT-116 colon. The assay is described as follows: NCI-60 one-dose screen, 48 h (100 = growth as untreated, 0 = no growth, -100 = all killed). The following applies: 10 µM unless noted.
Turning to `COc1ccc(C(=O)c2cc(C)c(OC)c(C)c2)c(OC)c1NC(C)=O`, the growth is 8.06% (active).

Take `CCCCCN1C=C/C(=C\C(=O)n2ccc3ccccc32)c2ccccc21`: the growth was 72.6%.

For the compound `COc1ccc(C(=O)C2C(C#N)C(C#N)C3C=Cc4ccccc4N32)cc1` (stereo unspecified), the growth is 15.9%.

As for `COc1cc2c(cc1OC)C(=O)/C(=C/c1cc(C)c(O)c(C)c1)S2`, the growth was 23.1%.

For `CN1CCN(C(=O)[C@]23CCC(C)(C)C[C@H]2C2=CC[C@@H]4[C@@]5(C)C/C(=C/c6cccnc6)C(=O)C(C)(C)[C@@H]5CC[C@@]4(C)[C@]2(C)CC3)CC1`, the growth was 20%.

On to `COc1cc(C=O)ccc1OC1OC(COC(C)=O)C(OC(C)=O)C(OC(C)=O)C1OC(C)=O` (stereo unspecified), for which the growth is 100%.

As for `Cc1ccc(CNc2c3ccccc3nc3cc(NC(=O)CCN4CCCC4)ccc23)cc1`, the growth was -77.9% (active).

`N#Cc1c(NCc2ccccc2I)sc2c1CCCCC2`: the growth is 90.3%.

In the case of `Cn1nc(CC#N)c2c(=N)n(N)cnc21`, the growth was 119%.

Consider `COc1cc2nc(-c3ccc(Cl)cc3)cc(OCCCN3CCCC3)c2cc1OC`, for which the growth was 23.4%.

With `CCCCCCNC(=O)Nc1ccc2cc3ccc(NC(=O)NCCCCCC)cc3nc2c1`, the growth was -18.9% (active).

In the case of `O=C(Cn1c(C(=O)c2ccccc2)nc2ccccc21)c1ccc(F)cc1`, the growth is 39.2%.

Consider `O=C(/C(=C\c1ccc([N+](=O)[O-])cc1)S(=O)Cc1ccc(F)cc1)c1ccc(F)cc1` (stereo unspecified), for which the growth is -20.5% (active).

For `Cn1ccc2c1CC1CN(Cc3ccco3)C(=O)C1C2C(=O)O` (stereo unspecified), the growth was 104%.

With `O=C(O)c1ccc(-c2nn(-c3ccc(C(F)(F)F)cc3)cc2CNc2ccc(Oc3ccccc3)cc2)cc1`, the growth is 60.8%.

For the compound `N#CC(C(=O)/C(=N/NC(=O)c1ccccc1O)C(C#N)c1ccccc1)c1ccccc1` (stereo unspecified), the growth was 14.7%.

Turning to `Cc1ccc(NC(=O)Cc2ccc(/C=C/C(=O)c3ncc[nH]3)cc2)cc1`, the growth was 8.97% (active).

Take `Nc1n[nH]c2cccc(C#Cc3cccc(C(=O)Nc4cc(CN5CCOCC5)cc(C(F)(F)F)c4)c3)c12`: the growth is 14.1%.

In the case of `O=C(/C=C(/C=C/c1coc2ccccc12)OB(F)F)/C=C/c1coc2ccccc12`, the growth is 75.3%.

For `Cc1nc2sccn2c1-c1cn2ccsc2n1`, the growth is 88.3%.

Regarding `C=C1C(=O)O[C@H]2[C@H]1CC/C(CNC(=O)/C=C/c1ccccc1)=C\CC[C@@]1(C)O[C@@H]21`, the growth is -58.9% (active).

With `N#CC1=C(N)Oc2c(cnn2-c2ccc([N+](=O)[O-])cc2[N+](=O)[O-])C1c1ccccc1` (stereo unspecified), the growth is 100%.

For `NNC(=O)c1ccc(-n2nc(-c3ccccc3)c3ccccc32)cc1`, the growth was 82.2%.

With `CC1=CCC(OC(=O)C(C)(O)CCC(O)(C(=O)OC2(C)C=CC(O)(C(C)C)CC2)C(C)C)(C(C)C)CC1` (stereo unspecified), the growth is 101%.

In the case of `S=c1cc(S)c2cc(Br)ccc2[nH]1`, the growth is 78.2%.

Consider `NCCCCCCNc1cc(-c2cccc(OC(F)(F)F)c2)nc2ccc(N3CCCC3)cc12`, for which the growth was -63.3% (active).

With `COc1cccc(-c2cc(C(=O)Nc3ccc(/C=C/c4ccc(OC5CCN(C)CC5)cc4)cc3)ccc2OC)c1`, the growth was -93.4% (active).

For `COC(=O)/C=C1\S/C(=N\NC(=O)c2cc3ccc2/C=C\c2ccc(cc2)/C=C\3)N(Cc2ccccc2)C1=O`, the growth was 49.5%.

As for `Nc1c(C(=O)Nc2cccc3cnccc23)sc2nc3c(cc12)CN(Cc1ccccc1)CC3`, the growth is 100%.

For `Cc1c(C(=O)NCCC(=O)NO)sc2ncnc(Nc3ccc(NC(=O)Nc4cccc(C(F)(F)F)c4)cc3)c12`, the growth is 108%.

Turning to `O=S(=O)(NCCCNc1nccc(-c2c(-c3cccc(F)c3)nc3sccn23)n1)c1cccc2ccccc12`, the growth is 32.4%.

On to `CN1C(N2CCN(S(=O)(=O)c3ccccc3)CC2)=NS(=O)(=O)c2ccccc21`, for which the growth was 109%.

Regarding `N#C/C(=C\c1ccccn1)c1nc2cc(Cl)ccc2s1`, the growth was 55%.

For `COc1cc2oc(-c3cccc(C(=O)Nc4ccccc4)c3)cc(=O)c2c(O)c1OC`, the growth is 46.3%.

For the compound `COc1ccc(/C=C2\Oc3cc(OCCCN4CCCCC4)ccc3C2=O)cc1OC`, the growth was 76%.

As to `O=S(=O)(NCCNc1nccc(-c2c(-c3cccc(F)c3)nc3sccn23)n1)c1ccc(Cl)cc1`, the growth was 34%.

Turning to `COc1ccc2c(c1)oc1c(C)c3c(c(C)c12)C(=O)N(CCN1CCOCC1)C3=O`, the growth was 83%.

Turning to `CNCCn1c(=O)c2cc(OC)c(OC)cc2c2ccc3cc4c(cc3c21)OCO4`, the growth is 2.87% (active).

A further assay has as its system HCC-2998 colon. The assay is described as above. The conditions noted are these: 10 µM unless noted.
For `COc1ccc(C(=O)c2cc(C)c(OC)c(C)c2)c(OC)c1NC(C)=O`, the growth is 13.8%.

Turning to `CCCCCN1C=C/C(=C\C(=O)n2ccc3ccccc32)c2ccccc21`, the growth is 107%.

On to `COc1ccc(C(=O)C2C(C#N)C(C#N)C3C=Cc4ccccc4N32)cc1` (stereo unspecified), for which the growth was 33.6%.

In the case of `COc1cc2c(cc1OC)C(=O)/C(=C/c1cc(C)c(O)c(C)c1)S2`, the growth was 60.4%.

`CN1CCN(C(=O)[C@]23CCC(C)(C)C[C@H]2C2=CC[C@@H]4[C@@]5(C)C/C(=C/c6cccnc6)C(=O)C(C)(C)[C@@H]5CC[C@@]4(C)[C@]2(C)CC3)CC1`: the growth was 66.6%.

Regarding `COc1cc(C=O)ccc1OC1OC(COC(C)=O)C(OC(C)=O)C(OC(C)=O)C1OC(C)=O` (stereo unspecified), the growth is 108%.

With `Cc1ccc(CNc2c3ccccc3nc3cc(NC(=O)CCN4CCCC4)ccc23)cc1`, the growth was -15.8% (active).

In the case of `N#Cc1c(NCc2ccccc2I)sc2c1CCCCC2`, the growth was 113%.

`Cn1nc(CC#N)c2c(=N)n(N)cnc21`: the growth was 120%.

Turning to `COc1cc2nc(-c3ccc(Cl)cc3)cc(OCCCN3CCCC3)c2cc1OC`, the growth is 72.4%.

Consider `CCCCCCNC(=O)Nc1ccc2cc3ccc(NC(=O)NCCCCCC)cc3nc2c1`, for which the growth is -24.5% (active).

As to `O=C(Cn1c(C(=O)c2ccccc2)nc2ccccc21)c1ccc(F)cc1`, the growth was 50.1%.

With `O=C(/C(=C\c1ccc([N+](=O)[O-])cc1)S(=O)Cc1ccc(F)cc1)c1ccc(F)cc1` (stereo unspecified), the growth is 45.9%.

Consider `Cn1ccc2c1CC1CN(Cc3ccco3)C(=O)C1C2C(=O)O` (stereo unspecified), for which the growth is 104%.

As for `O=C(O)c1ccc(-c2nn(-c3ccc(C(F)(F)F)cc3)cc2CNc2ccc(Oc3ccccc3)cc2)cc1`, the growth was 115%.

In the case of `N#CC(C(=O)/C(=N/NC(=O)c1ccccc1O)C(C#N)c1ccccc1)c1ccccc1` (stereo unspecified), the growth was 85.9%.

Regarding `Cc1ccc(NC(=O)Cc2ccc(/C=C/C(=O)c3ncc[nH]3)cc2)cc1`, the growth is 98%.

For `Nc1n[nH]c2cccc(C#Cc3cccc(C(=O)Nc4cc(CN5CCOCC5)cc(C(F)(F)F)c4)c3)c12`, the growth is 45%.

Regarding `O=C(/C=C(/C=C/c1coc2ccccc12)OB(F)F)/C=C/c1coc2ccccc12`, the growth was 98.8%.

For `Cc1nc2sccn2c1-c1cn2ccsc2n1`, the growth is 50.2%.

With `C=C1C(=O)O[C@H]2[C@H]1CC/C(CNC(=O)/C=C/c1ccccc1)=C\CC[C@@]1(C)O[C@@H]21`, the growth was -7.49% (active).

As to `N#CC1=C(N)Oc2c(cnn2-c2ccc([N+](=O)[O-])cc2[N+](=O)[O-])C1c1ccccc1` (stereo unspecified), the growth is 101%.

Take `NNC(=O)c1ccc(-n2nc(-c3ccccc3)c3ccccc32)cc1`: the growth was 54.8%.

`CC1=CCC(OC(=O)C(C)(O)CCC(O)(C(=O)OC2(C)C=CC(O)(C(C)C)CC2)C(C)C)(C(C)C)CC1` (stereo unspecified): the growth was 112%.

Consider `S=c1cc(S)c2cc(Br)ccc2[nH]1`, for which the growth was 102%.

For `NCCCCCCNc1cc(-c2cccc(OC(F)(F)F)c2)nc2ccc(N3CCCC3)cc12`, the growth was -66.5% (active).

`COc1cccc(-c2cc(C(=O)Nc3ccc(/C=C/c4ccc(OC5CCN(C)CC5)cc4)cc3)ccc2OC)c1`: the growth is 74.9%.

For `COC(=O)/C=C1\S/C(=N\NC(=O)c2cc3ccc2/C=C\c2ccc(cc2)/C=C\3)N(Cc2ccccc2)C1=O`, the growth was 79.5%.

On to `Nc1c(C(=O)Nc2cccc3cnccc23)sc2nc3c(cc12)CN(Cc1ccccc1)CC3`, for which the growth was 115%.

Turning to `Cc1c(C(=O)NCCC(=O)NO)sc2ncnc(Nc3ccc(NC(=O)Nc4cccc(C(F)(F)F)c4)cc3)c12`, the growth is 112%.

Turning to `O=S(=O)(NCCCNc1nccc(-c2c(-c3cccc(F)c3)nc3sccn23)n1)c1cccc2ccccc12`, the growth is 16.3%.

Regarding `CN1C(N2CCN(S(=O)(=O)c3ccccc3)CC2)=NS(=O)(=O)c2ccccc21`, the growth is 101%.

Take `N#C/C(=C\c1ccccn1)c1nc2cc(Cl)ccc2s1`: the growth was 92.7%.

Take `COc1cc2oc(-c3cccc(C(=O)Nc4ccccc4)c3)cc(=O)c2c(O)c1OC`: the growth is 89.7%.

In the case of `COc1ccc(/C=C2\Oc3cc(OCCCN4CCCCC4)ccc3C2=O)cc1OC`, the growth was 108%.

Regarding `O=S(=O)(NCCNc1nccc(-c2c(-c3cccc(F)c3)nc3sccn23)n1)c1ccc(Cl)cc1`, the growth was 83.4%.

Regarding `COc1ccc2c(c1)oc1c(C)c3c(c(C)c12)C(=O)N(CCN1CCOCC1)C3=O`, the growth is 111%.

Turning to `CNCCn1c(=O)c2cc(OC)c(OC)cc2c2ccc3cc4c(cc3c21)OCO4`, the growth is -51.6% (active).
